TDP1 cell noCPT = qHTS for Inhibitors of human tyrosyl-DNA phosphodiesterase 1 (TDP1): qHTS in cells in absence of CPT. DT40 Tdp1-/- hTDP1 cells, no CPT, ATP luminescence, 48 h. Potency, µM (series often up to 46.2 µM), most hits filed as inhibitors. actives 15% (n = 420,000). AID 686978, 2013; also: nearly all actives have a fitted effect of over 55% in size
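Compound effects on proliferation are scored in DT40 Tdp1-/-;hTDP1 cells in the absence of CPT. ATP levels (CellTiter-Glo luminescence) are recorded after a ≥48 hr, 37 °C incubation.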
HT1080 IDH1KD tx = toxicity to HT-1080 IDH1 knockdown cells (counter line); HT-1080 IDH1 knockdown viability, ATP luminescence, 48 h; Potency, µM (highest dose often 46.1 µM), usual class: cytotoxic; actives 2% (n = 360,000); AID 686971
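IDH1KD HT-1080 cells, 750/well, RPMI + 5% FBS; compound pinned after 2 h settling; 48 h, 37 °C; CellTiter-Glo luminescence; % activity normalised to DMSO and no-cell wells; curves fitted, classed by r2 and efficacy.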
HT1080-NT tox = kills 2HG-producing HT-1080-NT fibrosarcoma cells. HT-1080-NT fibrosarcoma viability, CellTiter-Glo ATP luminescence, 48 h. Potency, µM (top dose mostly 46.1 µM), usual class: cytotoxic. actives 1.6% (n = 360,000). AID 686970;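 also: NT is the 2HG producing partner of a matched IDH1 knockdown line; nearly all actives have a fitted effect of over 55% in size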
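HT-1080-NT; 750 cells/well; 5% FBS RPMI; 48 h compound, 37 degrees C; CellTiter-Glo luminescence; curve fitting and curve-class assignment.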
TDP1 cell CPT = DT40-hTDP1 cell growth loss with CPT | chicken DT40 Tdp1-/-;hTDP1 cells + 20 nM CPT, ATP luminescence, 48 h | Potency, µM (series often up to 46.2 µM), hits mostly inhibitors | actives 12% (n = 420,000) | AID 686979; also: nearly all actives have a fitted effect of over 55% in size
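Chicken DT40 Tdp1-/- cells stably complemented with human TDP1 were seeded at 400 cells/well in medium containing 20 nM camptothecin, exposed to pin-transferred compounds, and grown at 37 °C for at least 48 hr. Viability was read as ATP luminescence.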
IL1B secr inh = inhibitors of inflammasome signaling (IL-1 beta secretion); activity change, % at 57.5 µM; THP-1 LPS/ATP IL-1B secretion, AlphaLISA, 16 h; active compounds read low; actives 4.7% (n = 360,000); in the data active = activity change below about -50%; inconclusive = mostly about -30% to -49%
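THP-1 cells pretreated 1 hr with compounds (up to 57.5 uM final), then stimulated with LPS (250 ng/mL final) plus ATP (1.25 mM final); secreted IL-1B measured by AlphaLISA after 16 hr, decreased signal indicating inhibition.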
Large screens that a line does not name were inactive. An excerpt weighted towards active compounds, which were near 19% of everything screened. Unless noted, calls follow the shape of the dose curve; as a rule, active = well fitted curve in the direction sought with a large enough effect; inconclusive = small, poorly fitted or top-dose-only effect, or another doubt; inactive = no such curve, though single readings can be large; an effect the other way counts as inactive or inconclusive.

Fc1ccc(OCc2nn[nH]n2)c(F)c1	none
CCOC(=O)C1=CCC(c2ccccc2)N(S(=O)(=O)c2ccccc2C)C1 (stereo unspecified)	TDP1 cell noCPT 23µM, TDP1 cell CPT inconclusive
CC(C)C(O)c1ccc2c(c1)CN(C(=O)c1ccccc1-n1cccn1)CCO2 (stereo unspecified)	none (no result: HT1080 IDH1KD tx, HT1080-NT tox, IL1B secr inh)
N#C/C(=N\O)c1nc2ccccc2s1	none
NC(=S)N/N=C\c1ccccc1OCc1ccccc1	TDP1 cell noCPT inconclusive, TDP1 cell CPT 29.1µM
O=C(CCn1cncn1)NCC1Cc2cc(-c3ccsc3)cc(Cl)c2O1 (stereo unspecified)	none (no result: HT1080 IDH1KD tx, HT1080-NT tox, IL1B secr inh)
COc1cc(NC(=O)NCCN2CCN(c3ccc(Cl)cc3)CC2)ccc1C	TDP1 cell noCPT inconclusive, HT1080-NT tox inconclusive, TDP1 cell CPT inconclusive, IL1B secr inh -60
C(=C\c1ccccc1)/CN1CCN(C(CCc2ccccc2)c2nnnn2C2CCCCC2)CC1 (stereo unspecified)	TDP1 cell noCPT inconclusive, HT1080 IDH1KD tx inconclusive, HT1080-NT tox inconclusive, TDP1 cell CPT inconclusive
O=C(c1ccncc1)N1CCN(S(=O)(=O)c2ccc3ccccc3c2)CC1	none
C=CCNc1nc(Nc2ccccc2F)nc(OCC)n1	TDP1 cell CPT inconclusive
CCC(=O)N1CCN(c2ccc(NC(=O)c3ccc(Br)o3)cc2)CC1	IL1B secr inh -56
Cc1ccc(NC(=O)C2CCN(S(=O)(=O)c3cccc4nsnc34)CC2)cc1F	TDP1 cell CPT inconclusive (no result: HT1080 IDH1KD tx, HT1080-NT tox, IL1B secr inh)
N#Cc1ccccc1S(=O)(=O)N1CCN(c2nc(-c3cccs3)nc3ccccc23)CC1	TDP1 cell noCPT 7.94µM, TDP1 cell CPT 15.8µM (no result: IL1B secr inh)
Cc1ccccc1Nc1c(-c2ccsc2)nc2c(C)cccn12	TDP1 cell noCPT 20.6µM, TDP1 cell CPT 16.4µM (no result: HT1080 IDH1KD tx, HT1080-NT tox, IL1B secr inh)
CC(=O)c1cccc(N/C=C\C(=O)c2ccc(C)cc2)c1	TDP1 cell noCPT inconclusive
COc1cccc(C2=CC(c3ccccc3O)NC(C)(C)N2)c1 (stereo unspecified)	TDP1 cell noCPT 16µM, TDP1 cell CPT 13µM (no result: HT1080 IDH1KD tx, HT1080-NT tox, IL1B secr inh)
Cc1ccn2c(NC3CCCCC3)c(C)nc2c1	HT1080 IDH1KD tx inconclusive, HT1080-NT tox inconclusive, TDP1 cell CPT inconclusive
Cc1ccc(NC(=O)CN2CCN(S(=O)(=O)c3ccc(F)cc3)CC2)cc1C	TDP1 cell CPT inconclusive
COc1cc(C(=O)Nc2ccccc2NC(=O)c2cc(OC)c(OC)c(OC)c2)cc(OC)c1OC	none
CCCCCCCCN1[C@@H](CC(=O)OC)c2ccc(/C=C/C(=O)OC)cc2S1(=O)=O	none (no result: HT1080 IDH1KD tx, HT1080-NT tox, IL1B secr inh)
C[C@@H]1COC(=O)[C@H](CC(=O)OC(C)(C)C)C/C=C\C[C@@H](CC(=O)N(CCO)Cc2ccccc2)C(=O)N1	TDP1 cell CPT inconclusive
CC(=O)N(c1cccc(C(F)(F)F)c1)c1nc(/C=C/C(=O)O)cs1	none
COc1ccc(C(c2nnnn2-c2ccc(OC)cc2)N2CCN(C/C=C/c3ccccc3)CC2)cc1 (stereo unspecified)	TDP1 cell noCPT inconclusive, HT1080 IDH1KD tx inconclusive, HT1080-NT tox inconclusive, TDP1 cell CPT inconclusive, IL1B secr inh -53
O=C(NCCc1ccc(F)cc1)C(=O)NCC1CCCN1S(=O)(=O)c1ccccc1 (stereo unspecified)	TDP1 cell noCPT 8.2µM, HT1080 IDH1KD tx inconclusive, TDP1 cell CPT 10µM, IL1B secr inh -80
COc1cnc(-c2ccccn2)nc1Oc1ccccc1Cl	TDP1 cell noCPT inconclusive, TDP1 cell CPT inconclusive
O=C(Nc1cccc(NC(=O)c2cccs2)c1)c1ccc2c(c1)OCO2	TDP1 cell noCPT 12µM, TDP1 cell CPT inconclusive, IL1B secr inh -77
O=C(OCC(=O)N1CCCC1)c1cc(F)c(F)cc1Cl	none
O=C(NCCN1CCCC1)c1ccc(Cn2c(=S)[nH]c3cc4c(cc3c2=O)OCO4)cc1	TDP1 cell noCPT 23µM
NCCCC[C@H](N)C(=O)O	none (no result: HT1080 IDH1KD tx, HT1080-NT tox, IL1B secr inh)
COc1ccc(NC(=O)Cn2cnc3sc(C)c(S(=O)(=O)N4CCOCC4)c3c2=O)cc1Cl	none
Cc1sc2nc(SCC(=O)C(C)(C)C)n(Cc3ccco3)c(=O)c2c1C	TDP1 cell noCPT 13µM, HT1080 IDH1KD tx 6.3µM, HT1080-NT tox 7.1µM, TDP1 cell CPT 13µM
Cc1ccc2c(c1)C(CCN)C(=O)N2Cc1ccccc1 (stereo unspecified)	TDP1 cell noCPT 20.6µM, TDP1 cell CPT inconclusive
Cc1nnnn1CC(=O)Nc1ccccc1[N+](=O)[O-]	none
CCc1ccc(CNC(=O)C2Cc3cc(S(=O)(=O)N4CCCC4)ccc3N2C(C)=O)cc1 (stereo unspecified)	TDP1 cell CPT inconclusive
CC(O)CNCCCOc1cccc(C(F)(F)F)c1 (stereo unspecified)	none
O=C(NCC(c1cccs1)N1CCOCC1)c1ccc(Cl)c([N+](=O)[O-])c1 (stereo unspecified)	TDP1 cell noCPT inconclusive, TDP1 cell CPT inconclusive, IL1B secr inh -94
CCOC(=O)N1CCN(C(c2ccnc3ccccc23)c2nnnn2-c2ccc3c(c2)OCCO3)CC1 (stereo unspecified)	TDP1 cell noCPT 16µM, HT1080 IDH1KD tx inconclusive, HT1080-NT tox inconclusive, TDP1 cell CPT inconclusive
Cc1ccc(NC(=O)CSc2nc3nccnc3c(=O)n2CCc2c[nH]c3ccccc23)c(C)c1	TDP1 cell noCPT 12µM, TDP1 cell CPT 12µM (no result: HT1080 IDH1KD tx, HT1080-NT tox, IL1B secr inh)
COc1cc(C(=O)NC2CCCc3ccccc32)ccc1OCC(=O)Nc1ccc(F)cc1 (stereo unspecified)	TDP1 cell noCPT inconclusive
Cc1cc(CNC(=O)C2(C(F)(F)F)C/C(=C\Cc3ccccc3)CCCO2)nn1C (stereo unspecified)	TDP1 cell noCPT inconclusive, TDP1 cell CPT inconclusive
CC(C)(C)NC(=O)C(c1ccc(O)cc1)N(C(=O)Cn1nnc(-c2ccc(F)cc2)n1)c1ccccc1F (stereo unspecified)	TDP1 cell noCPT 16µM, TDP1 cell CPT inconclusive, IL1B secr inh inconclusive
O=c1[nH]cnc2nc(-c3ccccc3)c(-c3ccccc3)nc12	TDP1 cell noCPT 2.9µM, TDP1 cell CPT 1.5µM
O=C(NN=C1CCCCCC1)C(=O)Nc1cccc(Br)c1	none
COc1cc(CNCc2cc(OC)c(OC)c(OC)c2)cc(OC)c1	TDP1 cell noCPT 23.1µM, TDP1 cell CPT 13µM
COc1ccc(CCNC(=O)C(C(=O)c2ccc(F)cc2)n2ccccc2=O)cc1OC (stereo unspecified)	TDP1 cell noCPT 6.51µM, TDP1 cell CPT inconclusive
Oc1ccc(/C=N/Nc2nc(-c3cccnc3)nc3ccccc23)c(O)c1	TDP1 cell noCPT 4.11µM, HT1080 IDH1KD tx inconclusive, HT1080-NT tox inconclusive, TDP1 cell CPT 23.1µM

From PubChem
